Source: ChEMBL document CHEMBL1857833, “Screening and optimization of specific chemical series against human African Trypanosomiasis (HAT)”
About 390 (8.9%) of roughly 4,400 compounds showed an effect of 50% or more. The sample holds strong results, similar compounds and a random draw of the others, so the mix is not that of the screen.

system: Trypanosoma brucei; test: DNDI: Inhibition of Human African Trypanosomiasis, SBRI 427, in vitro at 2 ug.mL-1; assay type: functional

Compound	% inhibition
CC1CCCC(NCc2coc(-c3ccc(O)cc3)n2)C1C (stereo not drawn)	-13%
COc1cccc(-c2nc(CN(C)Cc3cc(OC)c(OC)c(OC)c3)co2)c1	-4%
Cc1cccc(Oc2ncccc2/C(=N/O)N2CC(C)CC(C)C2)c1C (stereo not drawn)	1%
N/C(=N\O)c1cccnc1Oc1ccc(Cl)cc1	59%
Cc1ccc(C)c(N2CCN(Cc3coc(-c4ccc(O)cc4)n3)CC2)c1	9%
Cc1ccc(/C(=N/O)NC2CCc3ccccc32)c(Oc2ccc(F)c(Cl)c2)n1 (stereo not drawn)	-22%
CCOc1ccccc1-c1nc(CN(C)c2ccc(C)cc2)co1	-15%
COc1ccc(Oc2cc(/C(=N/O)N3C(C)CCCC3C)ccn2)cc1 (stereo not drawn)	10%
Cc1ccccc1-c1nc(CNCC(C)(C)CN(C)C)co1	-8%
CCc1ccc(Oc2ccc(/C(=N/O)Nc3ccccc3)cn2)cc1	17%
FC(F)(F)c1cccc(CNCc2coc(-c3ccc(Cl)cc3Cl)n2)c1	-2%
COc1ccc(Oc2cc(/C(=N/O)NC3CCCCC3)ccn2)cc1	100%
COc1ccccc1CN/C(=N\O)c1ccc(Oc2cc(C)cc(C)c2)nc1	-8%
COCCN/C(=N\O)c1cccnc1Oc1c(F)cccc1F	65%
Brc1ccccc1-c1nc(CNCc2ccccc2)co1	11%
Cc1cccc(Oc2nc(C)ccc2/C(=N/O)N2Cc3ccccc3C2)c1	3%
CC1CCC(N/C(=N\O)c2ccnc(Oc3cccc4cccnc34)c2)CC1 (stereo not drawn)	95%
Cc1ccc(/C(=N/O)NCc2cccnc2)c(Oc2cccc(F)c2)n1	5%
Cc1ccc(Oc2ncccc2/C(N)=N/O)c2c1CCC2	9%
FC(F)(F)c1ccc(-c2nc(CNCc3ccccc3C(F)(F)F)co2)cc1	0%
Fc1cccc(-c2nc(CN3CCN(c4cccc(Cl)c4)CC3)co2)c1	17%
Cc1ccc(N(C)Cc2coc(-c3ccccc3Cl)n2)cc1	-9%
COc1ccc(CNCc2coc(-c3ccc(C(F)(F)F)cc3)n2)c(OC)c1	11%
O/N=C(\NCc1cc(F)ccc1F)c1ccc(Oc2cccc3cccnc23)nc1	4%
COc1ccccc1Oc1ncccc1/C(=N/O)NCc1ccco1	27%
C=CCc1ccc(Oc2nc(C)ccc2/C(=N/O)N2CCN(CC=C)CC2)c(OC)c1	68%
COc1cc(CNCc2coc(-c3ccc(C)cc3)n2)cc(OC)c1OC	9%

Compound	% inhibition
CN(CCCNCc1coc(-c2ccc(C(F)(F)F)cc2)n1)c1ccccc1	-7%
CN(CCc1ccccn1)Cc1coc(-c2ccc(Cl)cc2Cl)n1	-26%
CCc1ccc(Oc2ccc(/C(=N/O)NC(CC)CC)cn2)cc1	7%
O/N=C(\NCC1CC1)c1cccnc1Oc1ccc(F)cc1	97%
Cc1ccc(Oc2ncccc2/C(=N/O)NC2CCC(C)CC2)c2c1CCC2 (stereo not drawn)	100%
Cc1cc(C)cc(Oc2ccc(/C(=N/O)Nc3ccccc3)cn2)c1	0%
Cc1ccc(/C(=N/O)NCc2cc(F)cc(F)c2)c(Oc2cccc(F)c2)n1	28%
CCCCN(CCC#N)Cc1coc(-c2ccc(C)cc2)n1	-2%
c1ccc2c(-c3nc(CNCCN4CCCCC4)co3)cccc2c1	14%
CN(/C(=N\O)c1cccnc1Oc1ccc(-n2cncn2)cc1)C1CCCCC1	14%
CC(C)c1ccccc1Oc1ncccc1/C(N)=N/O	7%
C[C@H]1C(NCc2coc(-c3cccs3)n2)C[C@@H]2C[C@H]1C2(C)C (stereo partly drawn)	87%
Cc1cc(C)cc(Oc2nc(C)ccc2/C(=N/O)N2c3ccccc3CCC2C)c1 (stereo not drawn)	98%
CCCC(CCC)NCc1coc(-c2ccc(O)cc2)n1	14%
COc1cccc(N2CCN(Cc3coc(-c4ccc(F)cc4)n3)CC2)c1	-1%
Brc1ccc(-c2nc(CNC3CCN(Cc4ccccc4)C3)co2)cc1 (stereo not drawn)	2%
Cc1ccc([C@@H](C)NCc2coc(-c3ccc(O)cc3)n2)cc1	46%
O/N=C(\NC1CCCC1)c1cccnc1Oc1c(F)cccc1F	100%
Cc1ccc2cccc(Oc3cc(/C(=N/O)NC4CC(C)CC(C)(C)C4)ccn3)c2n1 (stereo not drawn)	10%
Cc1cc(C)cc(CN/C(=N\O)c2ccnc(Oc3cccc(F)c3)c2)c1	11%
Cc1ccc(C(C)C)c(Oc2cc(/C(=N/O)Nc3ccc(C(C)C)cc3)ccn2)c1	21%
CCC(CC)N/C(=N\O)c1ccc(Oc2ccc(C)cc2C)nc1	26%
Clc1ccc(-c2nc(CNCCN3CCCC3)co2)c(Cl)c1	-4%
FC(F)(F)c1ccc(-c2nc(CNc3ccc(Oc4ccccc4)cc3)co2)cc1	4%
CCN(CCC#N)Cc1coc(-c2cc(OC)c(OC)c(OC)c2)n1	-11%
COc1ccc(-c2nc(CNCc3cccc(C(F)(F)F)c3)co2)cc1	-13%
